Values joined by “and” are separate entries in the source; they are usually repeats but may differ in a detail not shown here. Identical values can stand only once. Records with an inconclusive call do not appear. A number with no mark means an inactive call. Active and inactive are the calls of the source. Unless noted, calls follow the shape of the full dose curve.
target: Androgen receptor (Homo sapiens) (UniProt P10275); assay: qHTS assay for small molecule agonists of androgen receptor signaling (AID 588515; active = well fitted curve in the direction sought with a large enough effect in the signal ratio, with a control signal flat; the % refers to the signal ratio); conditions: AR-UAS-bla HEK293, beta-lactamase ratio, agonist 16 h; stronger effect = higher value
Sequence (P10275 whole entry, looked up): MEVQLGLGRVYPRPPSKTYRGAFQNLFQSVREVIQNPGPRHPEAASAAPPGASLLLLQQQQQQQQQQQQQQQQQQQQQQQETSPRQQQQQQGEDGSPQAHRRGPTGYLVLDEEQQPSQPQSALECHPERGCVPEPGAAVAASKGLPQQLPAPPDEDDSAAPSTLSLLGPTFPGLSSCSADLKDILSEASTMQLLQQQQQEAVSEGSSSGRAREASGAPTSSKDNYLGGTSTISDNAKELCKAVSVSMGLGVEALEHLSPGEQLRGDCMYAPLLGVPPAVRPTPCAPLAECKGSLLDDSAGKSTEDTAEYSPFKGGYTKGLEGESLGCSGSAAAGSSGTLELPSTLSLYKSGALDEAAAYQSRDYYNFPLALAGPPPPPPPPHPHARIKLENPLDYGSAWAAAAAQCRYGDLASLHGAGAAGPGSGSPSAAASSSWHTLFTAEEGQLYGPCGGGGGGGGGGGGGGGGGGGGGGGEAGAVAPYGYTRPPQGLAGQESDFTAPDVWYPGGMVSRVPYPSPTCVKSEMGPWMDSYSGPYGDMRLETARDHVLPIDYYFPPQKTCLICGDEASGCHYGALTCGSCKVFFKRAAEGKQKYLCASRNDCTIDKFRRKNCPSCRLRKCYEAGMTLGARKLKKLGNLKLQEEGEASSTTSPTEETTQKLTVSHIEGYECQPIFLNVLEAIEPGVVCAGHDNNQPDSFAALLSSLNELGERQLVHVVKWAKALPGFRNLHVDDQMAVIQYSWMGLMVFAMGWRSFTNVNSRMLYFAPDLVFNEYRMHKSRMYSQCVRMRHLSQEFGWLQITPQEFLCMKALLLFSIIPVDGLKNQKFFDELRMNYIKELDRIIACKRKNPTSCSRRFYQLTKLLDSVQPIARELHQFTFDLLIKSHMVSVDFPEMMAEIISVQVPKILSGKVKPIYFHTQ
Method in brief: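 Stimulation of an AR-responsive β-lactamase reporter in GripTite HEK293 cells was measured after 16 h compound exposure at 37 °C, via CCF4 fluorescence after 2 h RT. EC50 from Hill fits, normalized to R1881 at 30 nM.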
% is scaled to controls: 0 for no effect and ±100 for the full control effect.

Row | SMILES | activation
1 | CCCC1COC(Cn2cncn2)(c2ccc(Cl)cc2Cl)O1 (stereo unspecified) | -7.53% and -11.8%
2 | Cc1cnc(C2=NC(C)(C(C)C)C(=O)N2)c(C(=O)O)c1 (stereo unspecified) | -8.96% and 2.01%
3 | CCOc1nc(NC)nc(NC(=O)NS(=O)(=O)c2ccccc2C(=O)OC)n1 | -6.67%
4 | CCOP(=O)(SC(C)CC)SC(C)CC (stereo unspecified) | 7.1%
5 | CNC(=O)Oc1cccc2c1OC(C)(C)C2O (stereo unspecified) | 3.8%
6 | C/C(=N\C(N)=O)N(C)Cc1ccc(Cl)nc1 | -2.44%
7 | O=S1OC[C@@H]2[C@H](CO1)[C@@]1(Cl)C(Cl)=C(Cl)[C@]2(Cl)C1(Cl)Cl (stereo partly specified) | -8.15% and -7.22%
8 | FC(F)(F)c1ccc(OCCCOc2c(Cl)cc(OCC=C(Cl)Cl)cc2Cl)nc1 | -16.8%
9 | Cc1ccccc1C(=O)Nc1cccc(OC(C)C)c1 | -11.5%
10 | CCOC1Oc2ccc(OS(C)(=O)=O)cc2C1(C)C (stereo unspecified) | -8.07%
11 | Nc1ccc([N+](=O)[O-])cc1Cl | -9.37%
12 | CCOP(=O)(OCC)SCSCC | 6.75%
13 | CCOP(=O)(OCC)SCSC(C)(C)C | 3.02%
14 | Cc1cc(Cl)ccc1OCC(=O)O | -0.462% and -10.2%
15 | CCOP(=S)(S)OCC | 24.9%
16 | CCCCN(CC)C(=O)SCCC | 8.69%
17 | C/C=C(\C)C(=O)O[C@H]1C[C@@H](OC(C)=O)[C@@]2(C(=O)OC)CO[C@H]3[C@@H](O)[C@@](C)([C@]45O[C@@]4(C)[C@H]4C[C@@H]5O[C@@H]5OC=C[C@@]54O)[C@H]4[C@]1(CO[C@]4(O)C(=O)OC)[C@@H]32 | 2.71%

target: Androgen receptor (Homo sapiens) (UniProt P10275); assay: qHTS assay for small molecule antagonists of androgen receptor signaling (AID 588516; active = well fitted curve in the direction sought with a large enough effect in the signal ratio, with a control signal flat, not every such curve was filed as active; the % refers to the signal ratio); conditions: AR-UAS-bla HEK293, beta-lactamase ratio, antagonist mode, 16 h; series mostly up to 76.8 µM; activity change, negative = inhibition: at the top concentration
Method in brief: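 AR-UAS-bla GripTite HEK 293 cells (2000/well) treated with compound titrations plus 10 nM R1881 for 16 h at 37C. Beta-lactamase read by CCF4 FRET (460/530 nm); IC50 from Hill fits, normalized to R1881 and DMSO control wells.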

Row | SMILES | activity change, negative = inhibition [%] | Potency
18 | CCCC1COC(Cn2cncn2)(c2ccc(Cl)cc2Cl)O1 (stereo unspecified) | -8.21 | 
19 | Cc1cnc(C2=NC(C)(C(C)C)C(=O)N2)c(C(=O)O)c1 (stereo unspecified) | -6.05 | 
20 | CCOP(=S)(OCC)SCC(=O)NC(C)C | 7.02 | 
21 | CCOP(=O)(SC(C)CC)SC(C)CC (stereo unspecified) | 2.53 | 
22 | CNC(=O)Oc1cccc2c1OC(C)(C)C2O (stereo unspecified) | 13.1 | 
23 | C/C(=N\C(N)=O)N(C)Cc1ccc(Cl)nc1 | -8.83 | 
24 | O=S1OC[C@@H]2[C@H](CO1)[C@@]1(Cl)C(Cl)=C(Cl)[C@]2(Cl)C1(Cl)Cl (stereo partly specified) | -28.4 | 
25 | FC(F)(F)c1ccc(OCCCOc2c(Cl)cc(OCC=C(Cl)Cl)cc2Cl)nc1 | 8.54 | 
26 | CCOC1Oc2ccc(OS(C)(=O)=O)cc2C1(C)C (stereo unspecified) | 17.7 | 
27 | CCOP(=O)(OCC)SCSCC | -7.06 | 
28 | CCOP(=O)(OCC)SCSC(C)(C)C | -0.8 | 
29 | Cc1cc(Cl)ccc1OCC(=O)O |  | inactive
30 | CCOP(=S)(S)OCC | -1.83 | 
31 | C/C=C(\C)C(=O)O[C@H]1C[C@@H](OC(C)=O)[C@@]2(C(=O)OC)CO[C@H]3[C@@H](O)[C@@](C)([C@]45O[C@@]4(C)[C@H]4C[C@@H]5O[C@@H]5OC=C[C@@]54O)[C@H]4[C@]1(CO[C@]4(O)C(=O)OC)[C@@H]32 | -17.3 | 

target: Bile acid receptor (Homo sapiens) (UniProt Q96RI1); assay: qHTS assay for small molecule antagonists of farnesoid X receptor signaling (AID 588526); conditions: HEK293T FXR-UAS-bla, beta-lactamase ratio, antagonist mode; series mostly up to 76.7 µM; activity change, negative = inhibition: at the top concentration
Sequence (Q96RI1 whole entry, looked up): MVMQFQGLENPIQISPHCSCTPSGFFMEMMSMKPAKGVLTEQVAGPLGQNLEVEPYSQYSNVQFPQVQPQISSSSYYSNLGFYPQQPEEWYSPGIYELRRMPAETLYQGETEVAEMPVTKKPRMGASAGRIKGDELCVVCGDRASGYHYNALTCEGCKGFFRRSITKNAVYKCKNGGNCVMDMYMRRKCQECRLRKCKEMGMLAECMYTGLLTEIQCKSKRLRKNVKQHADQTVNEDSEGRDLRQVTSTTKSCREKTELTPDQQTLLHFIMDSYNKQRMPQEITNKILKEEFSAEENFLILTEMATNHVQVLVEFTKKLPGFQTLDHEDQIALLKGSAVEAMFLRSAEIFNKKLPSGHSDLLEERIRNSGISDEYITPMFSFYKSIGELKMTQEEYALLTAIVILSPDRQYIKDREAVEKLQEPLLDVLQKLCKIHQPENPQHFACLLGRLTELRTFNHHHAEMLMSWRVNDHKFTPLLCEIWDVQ
Method in brief: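 Concentration-response titrations were fitted to the Hill equation for half-maximal inhibition and maximal response, with data normalised to 50 uM chenodeoxycholic acid and DMSO control wells. Cells: FXR-UAS-bla HEK293T, dialyzed FBS.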

Row | SMILES | Potency | activity change, negative = inhibition [%]
32 | C/C(=N\NC(=O)Nc1cc(F)cc(F)c1)c1ncccc1C(=O)O | inactive | 
33 | CCCC1COC(Cn2cncn2)(c2ccc(Cl)cc2Cl)O1 (stereo unspecified) | inactive | 
34 | O=S(=O)(c1ccc(O)cc1)c1ccc(O)cc1 |  | -10.8
35 | CCOP(=O)(O)C(N)=O |  | 6.94
36 | CCOc1nc(NC)nc(NC(=O)NS(=O)(=O)c2ccccc2C(=O)OC)n1 |  | -16.6
37 | COc1ccc(O)c(C(C)(C)C)c1 |  | -4.39
38 | CCOP(=S)(OCC)SCC(=O)NC(C)C |  | 2.28
39 | NS(=O)(=O)C(F)(F)C(F)(F)C(F)(F)C(F)(F)C(F)(F)C(F)(F)C(F)(F)C(F)(F)F |  | -1.41
40 | Clc1ccc([C@]2(Cn3cncn3)C[C@@H](Br)CO2)c(Cl)c1 |  | 3
41 | CNC(=O)Oc1cccc2c1OC(C)(C)C2O (stereo unspecified) |  | 1.17
42 | C/C(=N\C(N)=O)N(C)Cc1ccc(Cl)nc1 |  | 7.09
43 | FC(F)(F)c1ccc(OCCCOc2c(Cl)cc(OCC=C(Cl)Cl)cc2Cl)nc1 |  | 6.25
44 | C=CCC1=C(C)[C@@H](OC(=O)[C@@H]2[C@@H](C=C(C)C)C2(C)C)CC1=O |  | -27
45 | CCCCC(CC)C(=O)Cl (stereo unspecified) |  | -5.86
46 | CCNc1nc(NC(C)(C)C)nc(SC)n1 |  | -8.83
47 | CCOP(=O)(OCC)SCSCC |  | 7.37
48 | CCOP(=O)(OCC)SCSC(C)(C)C |  | 8.02
49 | CNC(=O)Oc1ccc(N(C)C)c(C)c1 |  | 2.91
50 | COC(=O)c1ccccc1CS(=O)(=O)NC(=O)Nc1nc(OC)cc(OC)n1 |  | -2.82
51 | CCOP(=S)(OCC)Oc1cnc2ccccc2n1 |  | -5.83
52 | CCOP(=S)(S)OCC |  | 4.89
53 | CCCCN(CC)C(=O)SCCC |  | 3.81
54 | O=[N+]([O-])c1ccc(Oc2ccc(C(F)(F)F)cc2[N+](=O)[O-])cc1 |  | 9.02
55 | C/C=C(\C)C(=O)O[C@H]1C[C@@H](OC(C)=O)[C@@]2(C(=O)OC)CO[C@H]3[C@@H](O)[C@@](C)([C@]45O[C@@]4(C)[C@H]4C[C@@H]5O[C@@H]5OC=C[C@@]54O)[C@H]4[C@]1(CO[C@]4(O)C(=O)OC)[C@@H]32 |  | 2.23
56 | C=CC1(C)OC(=O)N(c2cc(Cl)cc(Cl)c2)C1=O (stereo unspecified) |  | 5.5

From PubChem BioAssay (NCATS)
